In the library only some 2.4% were active in any assay of this set; here they are far more common.
D2 PAM-1 = HTS Assay for Positive Allosteric Modulators of the Human D2 Dopamine Receptor: Primary Screen for Potentiators. hit rate 0.34% among 340,000. D(2) dopamine receptor (Homo sapiens), P14416. potentiation, % at 10 µM. HEK293 T-REx D2, calcium flux, EC20 dopamine potentiation. AID 485347, 2010;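 active = potentiation over 3 SD above the plate norm, cut at about 30% in these data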
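Tetracycline-induced HEK293 T-REx cells force-coupled to calcium signalling expressed D2; compounds were pin-added after a 10 s baseline, read kinetically 180 s, then an EC20 dopamine challenge followed with a further 180 s calcium read.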
D2 ag-1 = HTS Assay for Allosteric Agonists of the Human D2 Dopamine Receptor: Primary Screen for Agonists | D(2) dopamine receptor (Homo sapiens), P14416 | HEK293 T-REx D2 cells, calcium flux agonist mode | activation, % at 2 µM | hit rate 0.53% among 340,000 | AID 485358, 2010;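 active = activation over 3 SD above normal in the single-dose calcium agonist read, cut at about 30% in these data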
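In this primary screen, compounds producing a positive calcium signal within 180 s of addition to tetracycline-induced, force-coupled HEK293 Trex D2 cells are flagged; cells are dye-loaded with a no-wash calcium kit beforehand.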
D2 PAM-2 = Beta-Arrestin HTS for Positive Allosteric Modulators of the Human D2 Dopamine Receptor: Potentiators. D(2) dopamine receptor (Homo sapiens), P14416. DiscoveRx D2 beta-arrestin cells, luminescence, 90 min; 100% = 57 uM dopamine signal. potentiation, % (test concentration not listed). hit rate 0.23% among 360,000; in the data active = potentiation above about 50%; inconclusive = mostly about 30% to 49%
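PathHunter beta-arrestin assay in DiscoveRx D2 cells. Compounds were added with an EC20 of dopamine (50 nM final) for 90 min at 37 deg C. Luminescence was read 1 h after detection reagent, with 57 uM dopamine as the EC100 control.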
D2 ag-2 = Beta-Arrestin HTS for Positive Allosteric Modulators of the Human D2 Dopamine Receptor: Agonists; D(2) dopamine receptor (Homo sapiens), P14416; DiscoveRx PathHunter D2 beta-arrestin, luminescence, 90 min; 100% = 57 uM dopamine signal; activation, % (no concentration beside the values); hit rate 0.084% among 360,000; in the data active = activation above about 40%; inconclusive = between about 15% and that limit
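DiscoveRx PathHunter D2 beta-arrestin cells (2,100/well) attached overnight, then compound-stimulated 90 min at 37 C in HBSS/10 mM HEPES/0.1% Tween-20 buffer; beta-galactosidase complementation read by luminescence after 1 h at ambient temperature. Dopamine 57 uM final (EC100) as control.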
D2 antagonist = HTS Assay for Allosteric Antagonists of the Human D2 Dopamine Receptor: Primary Screen for Antagonists; AID 485344, 2010; hit rate 2% among 340,000; HEK293 TREx D2 cells, calcium flux, dopamine EC80; inhibition, % at 10 µM; D(2) dopamine receptor (Homo sapiens), P14416; in the data active = inhibition above about 30%; inactive = below that, where a call was filed
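Calcium flux kinetic readout in an inducible HEK293 TREx D2 line plated overnight at 30 C. After 180 s compound exposure, an EC80 dopamine challenge follows with another 180 s kinetic read to detect antagonism.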
D3 arrestin ag = qHTS of D3 Dopamine Receptor Agonist: D3 Dopamine Receptor B-arrestin Agonist Confirmatory Assay | hit rate 4% among 2,300 | Potency, µM (doses to about 76.9 µM), most hits filed as activators | DiscoveRx D3 beta-arrestin cells, luminescence, 90 min | shares compounds with D2 ag-1; also: nearly all actives have a fitted effect of over 70% in size
Target sequence (P35462 whole entry, looked up): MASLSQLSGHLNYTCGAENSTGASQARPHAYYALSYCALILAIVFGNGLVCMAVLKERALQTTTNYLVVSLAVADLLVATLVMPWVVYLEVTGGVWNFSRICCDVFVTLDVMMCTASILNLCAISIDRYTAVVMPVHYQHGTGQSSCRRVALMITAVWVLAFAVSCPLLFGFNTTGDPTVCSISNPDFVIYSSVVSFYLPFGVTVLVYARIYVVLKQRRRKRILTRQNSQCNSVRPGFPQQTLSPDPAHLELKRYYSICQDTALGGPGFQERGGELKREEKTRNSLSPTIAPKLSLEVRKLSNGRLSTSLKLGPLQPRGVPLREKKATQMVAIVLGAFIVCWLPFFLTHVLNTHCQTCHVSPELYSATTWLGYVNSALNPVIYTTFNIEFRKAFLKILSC
D2 ag-3 = qHTS of D3 Dopamine Receptor Agonist: D2 Dopamine Receptor B-arrestin Agonist Counterscreen; shares compounds with D2 ag-1; hit rate 5.9% among 2,300; Potency, µM (titrated, usually from 76.9 µM), hits mostly activators; DiscoveRx PathHunter D2 beta-arrestin, luminescence, 90 min; response scale: percent relative to full dopamine signal; also: nearly all actives have a fitted effect of over 70% in size
A number is an active result; - = inactive; ? = inconclusive; . = not tested or not shown. Unless noted, calls follow the shape of the dose curve; as a rule, active = well fitted activation curve with a large enough effect; inconclusive = small, poorly fitted or top-dose-only effect; inactive = flat fitted curve, though single readings scatter.

SMILES	D2 PAM-1	D2 ag-1	D2 PAM-2	D2 ag-2	D2 antagonist	D3 arrestin ag	D2 ag-3
Cn1c(C(=O)NCCN2CCN(c3ccccc3F)CC2)cc2c(=O)n(C)c3ccccc3c21	-	54.3	-	-	95.5	-	-
CCN(CC)C(=O)Cn1cc(C(=O)C(=O)N2CCN(Cc3ccccc3)CC2)c2ccccc21	-	58	-	-	-	-	-
O=c1/c(=C\c2cc([N+](=O)[O-])cc([N+](=O)[O-])c2O)sc2nc3ccccc3n12	-	-	-	-	31	-	-
O=C(NCC(c1ccco1)N1CCN(c2ccccc2)CC1)c1ccco1 (centres undefined)	-	-	-	-	40	?	?
Cc1ccccc1[C@@H](NC(=O)OC(C)(C)C)C(=O)OC(C)(C)C	-	-	-	-	-	-	-
COc1ccccc1CNC(=O)COC(=O)CSc1ccc(C)c(C)c1	-	-	-	-	-	-	-
COc1ccc2c(c1)c1c(c(=O)n(-c3ccc(C)cc3)c(=O)n1CC(=O)Nc1cc(C)ccc1C)n2C	-	-	.	.	.	.	.
c1ccc2c3c([nH]c2c1)CCNC3	-	-	-	-	-	-	-
CN1CCc2c(sc(/N=C/c3cc(C(C)(C)C)ccc3O)c2C#N)C1	-	92	-	43	90	-	?
O=C(NCc1ccccc1)c1onc(CSc2ccc(Cl)cc2)c1C(=O)NCC1CC1	-	-	-	-	-	.	.
Cc1cc(C)nc(N2CCC(C(=O)NCc3cccs3)CC2)n1	-	31	-	-	-	-	-
Cc1ccc(N2CCN(C(=O)CCS(=O)(=O)c3cc4c(cc3Cl)NC(=O)CO4)CC2)c(C)c1	-	-	.	.	.	.	.
COCc1cc(C)nc(OCC(=O)N/N=C/c2ccc(O)cc2)c1C#N	-	50	-	-	-	-	-
Cn1c(-c2ccccc2)cnc1SCC(=O)N1CCCc2ccccc21	-	-	-	-	-	.	.
O=C(CCN1CCN(c2ccccc2)CC1)NNC(=O)Cc1ccccc1Cl	-	81	-	-	48	-	-
CC(C)NCC1CCc2cc(CO)c([N+](=O)[O-])cc2N1 (centres undefined)	-	42	-	-	-	-	-
Cc1ccc(C(=O)N2CC(=O)Nc3ccc(Br)cc3C2c2ccc(F)cc2)cc1C (centres undefined)	-	-	.	.	.	.	.
COc1ccc(-n2ncc3c(NC(C)(C)CO)ncnc32)cc1	-	-	.	.	.	.	.
COc1ccc(NS(=O)(=O)c2ccc(C)c(C(=O)N3CCC3)c2)cc1	-	73	-	-	49	-	-
O=C(O)C1CCCC2CN3CCc4c([nH]c5ccccc45)C3C(O)C21 (centres undefined)	-	-	-	?	57	-	?
O=S(=O)(NCC1CCCN(Cc2ccccc2O)C1)c1cccc2cccnc12 (centres undefined)	-	49	-	-	-	-	-
CCN(CC)CCNC(=O)c1ccc(NC(C)=O)cc1	-	-	-	-	-	.	.
O=S(=O)(NCc1nc2cccnc2n1Cc1ccc(F)cc1)c1ccc2c(c1)CCCC2	-	-	.	.	.	.	.
O=C(NCCN1CCN(c2ccccc2)CC1)C1CCCN(S(=O)(=O)c2cnc[nH]2)C1 (centres undefined)	-	74	74	?	76	?	?
CC(C)(O)[C@@H]1CC(=O)[C@]2(C)[C@H](CC[C@@]3(C)[C@H](c4ccoc4)OC(=O)[C@H]4O[C@]432)[C@@]1(C)/C=C\C(=O)O	-	-	-	-	-	.	.
Cc1cc(OCc2cc(C(=O)NC3CCC3)no2)cc(C)c1Cl	-	-	-	-	43	-	-
COc1cc(C(=S)N2CCOCC2)cc(OC)c1OC(=O)c1ccc(C)cc1	-	-	-	-	-	-	-
OC(COc1ccccc1CNCc1cccnc1)CN1CCc2ccccc2C1 (centres undefined)	-	-	-	-	-	.	.

Bioassay records from PubChem BioAssay.
